# According to PubChem BioAssay (NCI):
# The panel holds about 79,000 compounds, 15% with a hit somewhere; the sample as a whole holds those more often. A number with no mark means an inactive call. Activity calls are given as the source filed them. Rule as the data show it: active = growth inhibition above about 70%; inactive = the rest.
# Experiments:
# [1] = NCI Yeast Anticancer Drug Screen. Data for the mlh1 strain (AID 171);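 also: 0% = growth of vehicle-treated control cultures of the same strain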; settings: S. cerevisiae mlh1 strain growth inhibition, active compounds read high
# Outline: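 Measured: yeast growth. Reference: vehicle-treated controls. Organism: strain with a defined alteration affecting DNA damage repair or cell cycle control, treated with compound.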
# [2] = NCI Yeast Anticancer Drug Screen. Data for the sgs1 strain (AID 173);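 also: 0% = growth of vehicle-only control cultures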; settings: S. cerevisiae sgs1 mutant, active compounds read high
# Outline: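 Each compound was added to cultures of the altered yeast strain. Growth was recorded, and inhibition was derived by comparison with vehicle controls.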
# [3] = NCI Yeast Anticancer Drug Screen. Data for the mlh1 rad18 strain (AID 175); settings: S. cerevisiae mlh1 rad18 strain growth inhibition, active compounds read high
# Outline: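 Genetically defined yeast (DNA repair-deficient) exposed to compounds; growth inhibition determined relative to vehicle.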
# [4] = NCI Yeast Anticancer Drug Screen. Data for the rad18 strain (AID 177); settings: S. cerevisiae rad18 mutant growth inhibition, active compounds read high
# Outline: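 Vehicle-treated cultures served as the baseline for scoring compound-induced growth inhibition in DNA-repair-mutant yeast.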
# [5] = NCI Yeast Anticancer Drug Screen. Data for the rad52 strain (AID 147);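 also: 0% = growth of vehicle-treated control cultures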; settings: S. cerevisiae rad52 mutant growth inhibition, active compounds read high
# Outline: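 The repair-mutant yeast strain was incubated with compounds, then growth was read and inhibition derived relative to vehicle.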
# [6] = NCI Yeast Anticancer Drug Screen. Data for the wt1 strain (AID 149);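 also: 0% = growth of vehicle-treated wt1 cultures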; settings: S. cerevisiae wt1 strain (SPY 50644) growth inhibition, active compounds read high
# Outline: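 Vehicle-normalised growth inhibition; strain wt1; compound exposure.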
# [7] = NCI Yeast Anticancer Drug Screen. Data for the rad50EPP+ strain (AID 151);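 also: 0% = growth of vehicle-treated control cultures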; settings: S. cerevisiae rad50 mutant strain, active compounds read high
# Outline: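 Vehicle-normalised growth inhibition; rad50EPP+ yeast strain, altered in DNA damage repair, compound-treated.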
# [8] = NCI Yeast Anticancer Drug Screen. Data for the mgt1 strain (AID 153); settings: S. cerevisiae mgt1 mutant growth inhibition, active compounds read high
# Outline: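 Vehicle-normalized growth inhibition is determined in mgt1 yeast, a strain selected for a defined alteration in DNA repair or cell cycle control.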
# [9] = NCI Yeast Anticancer Drug Screen. Data for the rad50 strain (AID 155);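 also: 0% = growth of vehicle-only cultures of the same strain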; settings: S. cerevisiae rad50 strain growth inhibition, active compounds read high
# Outline: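 A DNA repair-deficient yeast mutant serves as the test organism; compound-induced growth inhibition is calculated against vehicle-treated cells.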
# [10] = NCI Yeast Anticancer Drug Screen. Data for the mec2-1 strain (AID 157); settings: S. cerevisiae mec2-1 strain, active compounds read high
# Outline: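 Mutant yeast (mec2-1) grown with compound; growth inhibition relative to vehicle control reported.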
# [11] = NCI Yeast Anticancer Drug Screen. Data for the rad14 strain (AID 159);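 also: 0% = growth of vehicle-treated control cultures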; settings: S. cerevisiae rad14 strain growth inhibition, active compounds read high
# Outline: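 Vehicle-treated cultures served as the baseline for growth inhibition of a DNA repair-mutant yeast strain exposed to each compound.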
# [12] = NCI Yeast Anticancer Drug Screen. Data for the sgs1 mgt1 strain (AID 161);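 also: 0% = growth of cultures given vehicle only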; settings: S. cerevisiae sgs1 mgt1 strain, active compounds read high
# Outline: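 Growth of a repair-deficient yeast mutant was monitored after compound treatment and expressed as inhibition relative to vehicle-treated cultures.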
# [13] = NCI Yeast Anticancer Drug Screen. Data for the CLN2oe strain (AID 163);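 also: 0% = growth of vehicle-only control cultures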; settings: S. cerevisiae CLN2oe strain, active compounds read high
# Outline: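 Compounds are applied to yeast harbouring a defined cell-cycle control change; reduced growth compared with vehicle-treated controls gives the value.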
# [14] = NCI Yeast Anticancer Drug Screen. Data for the cln2 rad14 strain (AID 165);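 also: 0% = growth equal to vehicle treated cultures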; settings: S. cerevisiae cln2 rad14 strain, active compounds read high
# Outline: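 Readout is yeast growth inhibition versus vehicle-treated controls, using a strain with cln2 and rad14 alterations exposed to compound.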
# [15] = NCI Yeast Anticancer Drug Screen. Data for the bub3 strain (AID 167); settings: S. cerevisiae bub3 mutant strain, active compounds read high
# Outline: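 Inhibition values come from growth of compound-treated mutant yeast normalised to vehicle-treated controls.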
# [16] = NCI Yeast Anticancer Drug Screen. Data for the wt2 strain (AID 169);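 also: 0% = growth of vehicle-treated yeast cultures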; settings: S. cerevisiae wt2 strain growth inhibition, active compounds read high
# Outline: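 Against vehicle-treated controls, the growth of yeast exposed to each compound was compared, and the inhibition was recorded.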
# [17] = at 5.0 µM (retest, dose inferred, filed as 0.5)
# [18] = at 50.0 µM (retest, dose inferred, filed as 5.0)
smiles,measurement,setting,value
CCNC(=O)OCC1C2=C(C(=O)C(C)=C(N)C2=O)N2CC3C(N3C)C12OC (stereo not drawn),growth inhibition,[1]; at 33.0 µM,56%
same,growth inhibition,[1]; at 100.0 µM,84% (active)
same,growth inhibition,[2]; at 1.2 µM,4%
same,growth inhibition,[2]; at 3.7 µM,16%
same,growth inhibition,[2]; at 11.0 µM,29%
same,growth inhibition,[2]; at 33.0 µM,59%
same,growth inhibition,[2]; at 100.0 µM,81% (active)
same,growth inhibition,[3]; [17],73% (active)
same,growth inhibition,[3]; [18],92% (active)
same,growth inhibition,[3]; at 50.0 µM,70.8% (active)
same,growth inhibition,[4]; at 1.2 µM,13%
same,growth inhibition,[4]; at 3.7 µM,40%
same,growth inhibition,[4]; at 11.0 µM,72% (active)
same,growth inhibition,[4]; at 33.0 µM,89% (active)
same,growth inhibition,[4]; at 100.0 µM,91% (active)
Cc1ccc2nc3sc(=O)sc3nc2c1,growth inhibition,[5]; at 1.2 µM,48%
same,growth inhibition,[5]; at 3.7 µM,66%
same,growth inhibition,[5]; at 11.0 µM,99% (active)
same,growth inhibition,[5]; at 33.0 µM,98% (active)
same,growth inhibition,[5]; at 100.0 µM,96% (active)
same,growth inhibition,[6]; at 1.2 µM,-2%
same,growth inhibition,[6]; at 3.7 µM,22%
same,growth inhibition,[6]; at 11.0 µM,88% (active)
same,growth inhibition,[6]; at 33.0 µM,98% (active)
same,growth inhibition,[6]; at 100.0 µM,97% (active)
same,growth inhibition,[7]; at 1.2 µM,26%
same,growth inhibition,[7]; at 3.7 µM,49%
same,growth inhibition,[7]; at 11.0 µM,79% (active)
same,growth inhibition,[7]; at 33.0 µM,96% (active)
same,growth inhibition,[7]; at 100.0 µM,95% (active)
same,growth inhibition,[8]; at 1.2 µM,22%
same,growth inhibition,[8]; at 3.7 µM,40%
same,growth inhibition,[8]; at 11.0 µM,96% (active)
same,growth inhibition,[8]; at 33.0 µM,98% (active)
same,growth inhibition,[8]; at 100.0 µM,98% (active)
same,growth inhibition,[9]; at 1.2 µM,13%
same,growth inhibition,[9]; at 3.7 µM,27%
same,growth inhibition,[9]; [17],27%
same,growth inhibition,[9]; at 11.0 µM,96% (active)
same,growth inhibition,[9]; at 33.0 µM,97% (active)
same,growth inhibition,[9]; [18],92% (active)
same,growth inhibition,[9]; at 50.0 µM,97% (active)
same,growth inhibition,[9]; at 100.0 µM,96% (active)
same,growth inhibition,[10]; at 1.2 µM,16%
same,growth inhibition,[10]; at 3.7 µM,37%
same,growth inhibition,[10]; [17],-7%
same,growth inhibition,[10]; at 11.0 µM,98% (active)
same,growth inhibition,[10]; at 33.0 µM,98% (active)
same,growth inhibition,[10]; [18],97% (active)
same,growth inhibition,[10]; at 50.0 µM,93.8% (active)
same,growth inhibition,[10]; at 100.0 µM,97% (active)
same,growth inhibition,[11]; at 1.2 µM,14%
same,growth inhibition,[11]; at 3.7 µM,33%
same,growth inhibition,[11]; at 11.0 µM,99% (active)
same,growth inhibition,[11]; at 33.0 µM,98% (active)
same,growth inhibition,[11]; at 100.0 µM,97% (active)
same,growth inhibition,[12]; [17],13%
same,growth inhibition,[12]; [18],94% (active)
same,growth inhibition,[12]; at 50.0 µM,98.1% (active)
same,growth inhibition,[13]; at 1.2 µM,-15%
same,growth inhibition,[13]; at 3.7 µM,7%
same,growth inhibition,[13]; at 11.0 µM,37%
same,growth inhibition,[13]; at 33.0 µM,94% (active)
same,growth inhibition,[13]; at 100.0 µM,97% (active)
same,growth inhibition,[14]; [17],30%
same,growth inhibition,[14]; [18],89% (active)
same,growth inhibition,[14]; at 50.0 µM,92% (active)
same,growth inhibition,[15]; at 1.2 µM,-2%
same,growth inhibition,[15]; at 3.7 µM,14%
same,growth inhibition,[15]; [17],59%
same,growth inhibition,[15]; at 11.0 µM,52%
same,growth inhibition,[15]; at 33.0 µM,97% (active)
same,growth inhibition,[15]; [18],91% (active)
same,growth inhibition,[15]; at 50.0 µM,97% (active)
same,growth inhibition,[15]; at 100.0 µM,95% (active)
same,growth inhibition,[16]; at 1.2 µM,11%
same,growth inhibition,[16]; at 3.7 µM,34%
same,growth inhibition,[16]; at 11.0 µM,95% (active)
same,growth inhibition,[16]; at 33.0 µM,98% (active)
same,growth inhibition,[16]; at 100.0 µM,97% (active)
same,growth inhibition,[1]; at 1.2 µM,27%
same,growth inhibition,[1]; at 3.7 µM,50%
same,growth inhibition,[1]; at 11.0 µM,98% (active)
same,growth inhibition,[1]; at 33.0 µM,98% (active)
same,growth inhibition,[1]; at 100.0 µM,95% (active)
same,growth inhibition,[2]; at 1.2 µM,42%
same,growth inhibition,[2]; at 3.7 µM,68%
same,growth inhibition,[2]; at 11.0 µM,97% (active)
same,growth inhibition,[2]; at 33.0 µM,97% (active)
same,growth inhibition,[2]; at 100.0 µM,96% (active)
same,growth inhibition,[3]; [17],38%
same,growth inhibition,[3]; [18],91% (active)
same,growth inhibition,[3]; at 50.0 µM,96.2% (active)
same,growth inhibition,[4]; at 1.2 µM,29%
same,growth inhibition,[4]; at 3.7 µM,56%
same,growth inhibition,[4]; at 11.0 µM,99% (active)
same,growth inhibition,[4]; at 33.0 µM,98% (active)
same,growth inhibition,[4]; at 100.0 µM,97% (active)
